Screening results from PubChem BioAssay.
HT1080-NT tox: qHTS for induction of synthetic lethality in tumor cells producing 2HG: qHTS for the HT-1080-NT fibrosarcoma cell line; HT-1080-NT fibrosarcoma viability, CellTiter-Glo ATP luminescence, 48 h; Potency, µM (highest dose often 46.1 µM), without a hit: at the top dose activity, negative = less viability, most hits filed as cytotoxic; 360,000 compounds, 1.6% hits; AID 686970, 2013;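 note: NT is the 2HG producing partner of a matched IDH1 knockdown line; potency is the fitted concentration of half-maximal effect; 0% = DMSO-treated cells and -100% = media-only wells without cells; nearly all actives have a fitted effect of over 55% in size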
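Read-out is CellTiter-Glo luminescence after 10 minutes at room temperature, following 48 hours' compound treatment of HT-1080-NT cells (750 cells/well, RPMI, 5% FBS, 37 degrees C).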
TDP1 cell noCPT: qHTS for Inhibitors of human tyrosyl-DNA phosphodiesterase 1 (TDP1): qHTS in cells in absence of CPT | 420,000 compounds, 15% hits | AID 686978, 2013 | DT40 Tdp1-/- hTDP1 cells, no CPT, ATP luminescence, 48 h | Potency, µM (series often up to 46.2 µM), without a hit: at the top dose activity change, negative = growth inhibition, usual class: inhibitors; note: potency is the fitted concentration of half-maximal effect; nearly all actives have a fitted effect of over 55% in size
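Chicken DT40 Tdp1-/- cells stably complemented with human TDP1 were seeded at 400 cells/well with DMSO in place of 20 nM camptothecin. After compound pinning, cells grew at least 48 hr at 37 °C; viability read by CellTiter-Glo luminescence.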
HT1080 IDH1KD tx: qHTS for induction of synthetic lethality in tumor cells producing 2HG: qHTS for the HT-1080-IDH1KD cell line | Potency, µM (series often up to 46.1 µM), for inactives: top-dose activity, negative = toxicity, usual class: cytotoxic | HT-1080 IDH1 knockdown viability, ATP luminescence, 48 h | 360,000 compounds, 2% hits;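 note: potency is the fitted concentration of half-maximal effect; 0% = DMSO wells and -100% = cell-free medium wells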
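After a 2 h attachment period, IDH1KD HT-1080 cells took pin-transferred compound for 48 h at 37 °C; ATP-based luminescence after 10 min room-temperature reagent incubation reported viability.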
IL-1B inflam inh: qHTS for Inhibitors of Inflammasome Signaling: IL-1-beta AlphaLISA Primary Screen; THP-1 LPS/ATP IL-1B secretion, AlphaLISA, 16 h; active compounds read low; 360,000 compounds, 4.7% hits; activity change, % at 57.5 µM; in the data active = activity change below about -50%; inconclusive = mostly about -30% to -49%
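Secreted IL-1B measured by AlphaLISA bead assay after 16 h compound exposure of THP-1 cells; compounds (final up to 57.5 uM) added 1 h before LPS (250 ng/mL) and ATP (1.25 mM) stimulation; lower signal means less secretion.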
DT40 TDP1 CPT: qHTS for Inhibitors of human tyrosyl-DNA phosphodiesterase 1 (TDP1): qHTS in cells in presence of CPT | AID 686979, 2013 | chicken DT40 Tdp1-/-;hTDP1 cells + 20 nM CPT, ATP luminescence, 48 h | 420,000 compounds, 12% hits | Potency, µM (doses to about 46.2 µM), without a hit: at the highest dose activity change, negative = growth inhibition, hits mostly inhibitors; note: potency is the fitted concentration of half-maximal effect; nearly all actives have a fitted effect of over 55% in size
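Chicken DT40 Tdp1-/- cells complemented with human TDP1, 400 cells/well, exposed to compounds plus 20 nM camptothecin for at least 48 h at 37 C; viability read as ATP content by CellTiter-Glo luminescence.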
* marks the source's active call; other numbers are inactive results; i = inactive; ? = inconclusive; . = no result given; [ ] = remark or other dose. Rows were chosen to be rich in hits. Some 19% of all compounds tested hit in one or more screens of this group. Unless noted, calls come from the whole dose curve; as a rule, active = well fitted curve in the direction sought with a large enough effect; inconclusive = small, poorly fitted or top-dose-only effect, or another doubt; inactive = no such curve, though single readings can be large; an effect the other way counts as inactive or inconclusive. Unless noted, % is set by controls: 0 for no effect and ±100 for the full control effect.

SMILES	HT1080-NT tox	TDP1 cell noCPT	HT1080 IDH1KD tx	IL-1B inflam inh	DT40 TDP1 CPT
CCC/C(C#Cc1cc(OC)cc(OC)c1)=C1/c2ccccc2C(=O)N1c1ccccc1	15%	?	-3%	0	26µM*
Nc1ccc(Cl)c[n+]1Cc1cccc2cccnc12	-22%	?	-4%	9	-23%
CC(C)(C)c1ccc(S(=O)(=O)N(CCCN2CCOCC2)Cc2cccs2)cc1	?	16µM*	?	?	?
COc1ccc(-n2ccc3ccccc32)cc1	8%	-23%	12%	35	-15%
Fc1ccc(N/N=C/C=C/c2ccccc2)c(F)c1	-1%	?	-1%	?	?
CCOc1cc(-c2ccc(OC(=O)c3ccc(OC)cc3)c(OC)c2)cc(=O)c2c(C)oc(C)c12	.	18µM*	.	.	15µM*
COc1ccc(C(=O)/C=C/Nc2ccccn2)c(OC)c1	-16%	?	?	-63*	-16%
COc1ccc(NC(=O)c2cc(C3CCCCN3S(=O)(=O)c3cccs3)on2)c(C)c1 (stereo unspecified)	-2%	23µM*	-12%	10	?
CCC(C(=O)NCCC1=CCCCC1)c1ccccc1 (stereo unspecified)	12%	15µM*	6%	-1	?
CC(O)CNCCCOc1ccccc1OCc1ccccc1 (stereo unspecified)	-7%	?	-16%	-52*	-3%
CN(C)C1=NCCN1CC1CCCC1	7%	-13%	12%	14	-16%
COc1cccc(NC(=S)N2C3CCCC2CC(NC(=O)C2CC2)C3)c1 (stereo unspecified)	9%	-8%	8%	10	-5%
CCCOC(=O)c1ccc(Oc2c(-c3ccc(OCC)cc3O)n[nH]c2C)cc1	?	18µM*	?	-102*	16µM*
Cc1cccc(NS(=O)(=O)c2cccc(C(=O)NCC(c3ccco3)N(C)C)c2)c1 (stereo unspecified)	1%	?	-1%	-6	-5%
CCOc1ccc(OCC)c(NC(=O)CSc2nc3c(c(=O)n(C)c(=O)n3C)n2C(C)C)c1	-46%	21µM*	4%[9.24 µM]	-81*	16µM*
CC(O)CNCCCCOc1ccc(OCc2ccccc2)cc1 (stereo unspecified)	?	?	-24%	-56*	23µM*
CCOc1ccc(CCNC(=O)CCCc2nnc3n(CC(C)C)c(=O)c4sccc4n23)cc1	.	18µM*	.	.	?
CC(C)(C)c1ccc(CC(=O)N2CCC2(C)C(=O)Nc2cnc3ccccc3c2)cc1 (stereo unspecified)	?	12µM*	?	-10	21µM*
CCc1ccccc1-n1c(SCC(=O)Nc2ccc(C)cc2)nc2n[nH]c(C)c2c1=N	.	5.2µM*	.	.	7.3µM*
COc1cccc(CNC(=O)CCn2ccc3cc(S(=O)(=O)N4CCC(C)CC4)ccc32)c1	-23%	-25%	-8%	?	?
Cc1nc2nc(SCc3ccc([N+](=O)[O-])cc3)[nH]c2cc1Br	-21%	-27%	-19%	3	-8%
C[C@@H]1CCCCO[C@H](CN(C)Cc2ccc(C(F)(F)F)cc2)[C@H](C)CN([C@@H](C)CO)C(=O)c2cc(NC(=O)Cc3ccccc3)ccc2O1	16µM*	15µM*	18µM*	-14	12µM*
N#Cc1ccc(CN2CCCC3(CCN(C(=O)c4ccncc4)CC3)C2)cc1	.	-12%	.	.	-1%
O=C(Nc1ccc(Br)cc1F)c1ccncc1	9%	-29%	4%	?	-10%
C=CCn1c(SCC(=O)NCC)nnc1-c1cc2c(s1)CCC(CC)C2 (stereo unspecified)	1%	16µM*	-12%	-12	23µM*
SMILES	HT1080-NT tox	TDP1 cell noCPT	HT1080 IDH1KD tx	IL-1B inflam inh	DT40 TDP1 CPT
O=C(Nc1cccnc1)c1ccc(Br)s1	?	?	10µM*	-6	?
c1ccc(CSc2nnc(NC3CCCCC3)s2)cc1	-2%	21µM*	2%	-52*	?
CN(C)S(=O)(=O)c1cccc(C(=O)Nc2ccc(N3CCOCC3)cc2)c1	-6%	-16%	-19%	24	-25%
COc1ccc(C2c3ccc4ccccc4c3Oc3ncn(CCN4CCOCC4)c(=N)c32)cc1 (stereo unspecified)	?	?	?	-79*	23µM*
O=C(CSc1nc(-c2ccccc2)c(-c2ccccc2)o1)N1CCOCC1	-16%	16µM*	-19%	-7	29µM*
CCc1ccc(NC(=O)CSc2nc(=O)n(Cc3cccnc3)c3c2CCC3)cc1	.	16µM*	.	.	?
O=C(CCCC1=NS(=O)(=O)c2ccccc2N1)N1CCN(c2ccccc2)CC1	2%	?	11%	-4	?
COc1ccc(Cc2nc3ccc(C(=O)NCc4cc(C)no4)cc3o2)cc1OC	-9%	?	-3%	25	?
CCN1C(=NCC2CC2)N[C@@H](c2ccccc2)C(C(=O)OC)=C1C	-1%	?	1%	7	?
CCCC(=Nc1ccccc1OC)C1=C(O)CC(c2ccccc2)CC1=O (stereo unspecified)	-7%	?	1%	i	?
C[C@@H]1CN([C@@H](C)CO)S(=O)(=O)c2ccc(Br)cc2O[C@@H]1CN(C)Cc1ccccn1	2%	?	24%	-8	?
CCC(C)NC(C(=O)Nc1ccc(Cl)c([N+](=O)[O-])c1)c1ccccc1 (stereo unspecified)	-6%	16µM*	2%	-18	?
CN1CCN(C2=C(NS(=O)(=O)c3ccccc3)C(=O)c3ccccc3C2=O)CC1	-3%	?	2%	5	23µM*
CCCCCCC(=O)N1CCCC(c2nc(-c3cccc(OC)c3)no2)C1 (stereo unspecified)	-6%	?	-2%	-62*	0%
CCCc1c(C(=O)N/N=C/c2c[nH]c3ccccc23)nnn1-c1nonc1N	-2%	?	2%	17	?
CCC(C(=O)N1CCN(c2ccc(OC)cc2)CC1)n1nc(C)n2c(cc3occc32)c1=O (stereo unspecified)	.	18µM*	.	.	18µM*
O=C(NC(=S)N(Cc1ccccc1)Cc1ccccc1)c1ccccc1F	-12%	?	-11%	12	?
O=C(Nc1ccccc1C(=O)N1CCCCC1)c1ccc(Cl)cc1Cl	10%	-17%	12%	10	-1%
CCN(Cc1cc(=O)n2ccsc2n1)Cc1nc2ccccc2c(=O)[nH]1	-7%	-16%	-5%	18	-19%
Cc1occc1C(=O)NNC(=O)NC12CC3CC(CC(C3)C1)C2	-4%	-17%	-4%	-11	-26%
COc1ccc(-c2cc(C(=O)Nc3cc(OC)cc(C(=O)Nc4cccc(C(F)(F)F)c4)c3)[nH]n2)cc1	?	2.6µM*	?	46	2.3µM*
